Data: PubChem BioAssay AID1058 (Emory University Molecular Libraries Screening Center, 2008)
Results with a measured potency or affinity are listed apart. Activity calls are given as the source filed them.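 The calls were made as follows: active = fitted IC50 of 30 µM or less, with percent of control binding at that IC50 of 60 or less; inactive = the rest.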

Molecular target: Mothers against decapentaplegic homolog 3 (Homo sapiens) (UniProt P84022)
Assay: Smad3 binding inhibitors, lysate ELISA, dose response, cell lysate, secondary confirmation, chemiluminescent ELISA, HEK293 lysate (AID 1058)

Sequence of Mothers against decapentaplegic homolog 3 (Homo sapiens) (P84022 whole entry, looked up): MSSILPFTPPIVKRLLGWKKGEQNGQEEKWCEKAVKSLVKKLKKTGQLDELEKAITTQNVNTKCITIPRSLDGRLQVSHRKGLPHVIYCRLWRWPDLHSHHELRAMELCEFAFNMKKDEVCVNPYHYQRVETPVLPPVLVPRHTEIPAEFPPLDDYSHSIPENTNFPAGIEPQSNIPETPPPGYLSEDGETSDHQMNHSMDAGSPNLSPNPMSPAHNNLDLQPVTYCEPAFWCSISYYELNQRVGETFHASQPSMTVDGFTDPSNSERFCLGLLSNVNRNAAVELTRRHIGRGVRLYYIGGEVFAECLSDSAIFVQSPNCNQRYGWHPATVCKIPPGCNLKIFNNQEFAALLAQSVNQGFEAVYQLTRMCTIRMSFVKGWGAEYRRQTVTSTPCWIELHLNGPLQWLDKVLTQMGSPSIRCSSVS

With `Oc1cc2c(cc1C(c1ccc(F)cc1)N1CCOCC1)OCO2` (stereo unspecified) the outcome was “inactive”.
